Screen size: about 69,000 compounds; about 8,600 (12%) showed an effect of 50% or more. The full list was thinned out, with strong results kept by preference.

The values below come from ChEMBL document CHEMBL4513216, “Probing the Open Global Health Chemical Diversity Library for Multistage-Active Starting Points for Next-Generation Antimalarials” (ACS Infect Dis, 2020).

The test relates to Plasmodium berghei. The experiment in a line: Screen against P. berghei liver stage (PbLuc), transformed with Luciferase, at 10uM. The format is functional, HepG2. The conditions noted are these: tested at 10 uM.
As to `CN(CC(=O)Nc1ccccc1C(=O)NC1CC1)Cc1ccccc1Cl`, the INHIBITION is reported as 8.08%. With `O=C(CCn1c(=O)oc2ccccc21)NCC(O)c1ccc(Cl)cc1` (centres undefined), the INHIBITION came to 18.2%. For `COc1ccc(OC)c2c(C)cc(N(C)CCCO)nc12`, the INHIBITION was determined as 51.1%.

On to `O=C([C@@H]1C[C@H]2[C@H](CCN2Cc2nccs2)O1)N1CCOCC1`, for which the INHIBITION is on record as -1.53%.

Turning to `Cc1cnn(CCNCc2nc(-c3ccsc3)oc2C)c1`, the INHIBITION is recorded as 47.4%. On to `CN(C)c1ncccc1NC(=O)C1CN(Cc2ccccc2)CCO1` (centres undefined), for which the INHIBITION was determined as 85.1%. The same measure for `Cc1cc(C)nc(NC2CCCN(CCCc3ccccc3)C2)n1` (centres undefined): 31.1%; for `Cc1nnsc1CNC(=O)CSCc1ccccc1Cl`: 10.8%; for `CNc1nc2c(c(C(=O)N3CCCC3)n1)CN(C(=O)CCSC)CC2`: -36.6%. For `CS(=O)(=O)N1CCCN(c2nccn3cnnc23)CC1`, the INHIBITION is given as -39.2%. As to `CS(=O)(=O)c1cccc(OCC(=O)N2CCCC2c2ccc[nH]2)c1` (centres undefined), the INHIBITION turned out to be 61.6%. Take `CC(=O)N1CCC(c2nc3ccc(-c4ccnn4C)cn3n2)CC1`: the INHIBITION was 38.2%. With `NC(=O)CN1CCCC(Cc2ccc(N3CCOCC3)nn2)C1` (centres undefined), the INHIBITION stood at 15.9%.

Take `CN1CCC(N(Cc2ccco2)S(=O)(=O)c2ccc(Cl)cc2)CC1`: the INHIBITION was 27.9%. For the molecule `CC(C)(C)OC(=O)N1CCCN1C(=O)c1cccc(F)c1F`, the INHIBITION is on record as 31.9%. The same measure for `CC(c1nc(C2CC2)no1)N1CCN(CCN2CCCC2=O)CC1` (centres undefined): -65.2%; for `NC(=O)C(NCc1ccc(Cl)s1)c1ccccc1` (centres undefined): -22.6%. Regarding `Cc1nc(C(F)(F)F)nc(N2CCC3(CC2)CC(C(=O)O)N(C)C3)c1C` (centres undefined), the INHIBITION was determined as 47.2%. As for `Cc1cc(C(=O)O)c2c(Br)cccc2n1`, the INHIBITION is 8.7%. Turning to `O=C(C1=CCCCC1)N1CCO[C@H]2[C@H](Oc3ccccn3)CC[C@@H]21`, the INHIBITION worked out at 27.6%.

Regarding `CC1CN(CC(=O)N2CCOCC2)CCN1Cc1nccn1C` (centres undefined), the INHIBITION is listed as 20.915%. With `O=C(c1cc(F)cc(Cl)c1)N1C[C@H]2CC[C@@H](C1)N(Cc1ccccc1)C2`, the INHIBITION came out at -31.3%. The value for `COCC(C)NC(=O)c1cncc(Br)c1` (centres undefined) was -26.4%; that for `Cc1nc2ccccc2nc1NCc1nnc2n1CCC2` was 52.9%; that for `CC(=O)N1CCC(C(=O)NC(C)c2cccc(OC(F)F)c2)CC1` (centres undefined) was 58.3%. The value for `CC1(C)C(C(=O)NCCC2CN(Cc3c[nH]cn3)CCO2)C1(C)C` (centres undefined) was 55.5%; that for `CCNc1cc2c(nn1)CCN(C(=O)c1cc3cc(C)ccc3o1)C2` was 68.8%. With `CN(C)c1ccc(CC2CCN(c3cnccn3)C2)nn1` (centres undefined), the INHIBITION came out at 0.696%.

In the case of `COc1cc(CN(CCCN(C)C)Cc2ccccn2)cc2c1OCO2`, the INHIBITION amounted to 18.9%. The same measure for `CCc1oc(C(=O)NCCSc2ncn[nH]2)cc1CN1CCCC1`: 37.9%. The value for `COc1c(C)cnc(CN2CCC(N(C)C(=O)C(C)OC)CC2)c1C` (centres undefined) was -29.8%. On to `CCOCC(=O)N(C)Cc1nc(C(F)(F)F)cs1`, for which the INHIBITION was 9.52%. Turning to `CCN(C(=O)CN1CCCC1c1cc(C)no1)c1ccccc1C` (centres undefined), the INHIBITION is on record as 62.4%. Turning to `CC(C)c1nccc(CN2CCC(O)(CN3CCCCC3)C2)n1` (centres undefined), the INHIBITION turned out to be 32.5%. As for `Cc1nc(C)n(CC2CCCN2c2ncnc3sc(C)c(C)c23)n1` (centres undefined), the INHIBITION came out at -11.6%. Consider `O=S1(=O)NC(C2CCCN(S(=O)(=O)N3CCCC3)C2)=Nc2ccccc21` (centres undefined), for which the INHIBITION is on record as 4.535%. As to `CCc1csc(CNc2nc3c(s2)c(C)nn3C)n1`, the INHIBITION was found to be 65.7%. For `Cn1ccnc1CN1CCCC(CO)(CCc2ccccc2)C1` (centres undefined), the INHIBITION is 16.6%.

As for `Cc1noc(Cl)c1CCC(=O)N1CCC(Nc2cccnn2)CC1`, the INHIBITION was determined as -5.07%. As for `CC(C)c1nc(CN2CCCC(Cn3cncn3)C2)cs1` (centres undefined), the INHIBITION was found to be 31.2%. Turning to `Cn1cnnc1SCC(=O)NC1CC(=O)N(CCc2cccc(Cl)c2)C1` (centres undefined), the INHIBITION came to 6.29%. For the molecule `O=C(C[S+]([O-])Cc1ccc(F)cc1Cl)N1CCc2sccc2C1` (centres undefined), the INHIBITION came to -3.96%. With `Cc1nccn1CCN(C)c1nc(-c2cccnc2)nc2c1CCNC2`, the INHIBITION stood at -1.25%. For `COCc1ncn(Cc2nc(-c3ccc(OC)cc3F)oc2C)n1`, the INHIBITION is recorded as 8.86%.

`O=C(CN1CCOC(Cn2cccn2)C1)Nc1nccs1` (centres undefined): the INHIBITION turned out to be 53.3%. For `Cc1nc(Nc2ncccn2)cc(C2CCCN2C(C)C)n1` (centres undefined), the INHIBITION was -0.902%. As for `NC1CCc2nc(-c3ccncc3)nc(Nc3cccc(F)c3)c2C1` (centres undefined), the INHIBITION is on record as 90.35%.

Turning to `CCc1nnc(CN2CCCC(c3cc(C(N)=O)[nH]n3)C2)o1` (centres undefined), the INHIBITION turned out to be 4.71%. Take `O=C(NC1CC1)c1cc(NC(=O)N2CCOCC2)ccc1Cl`: the INHIBITION worked out at 68.3%. For the molecule `CC1CCCCN1C(=O)COc1nc(C(C)(C)C)no1` (centres undefined), the INHIBITION is on record as -29.2%. Turning to `COC(=O)c1ccc(OC)c(Cn2cc(Br)cn2)c1`, the INHIBITION is listed as 20.6%. In the case of `O=C(Nc1cc(F)ccc1OCC1CCCO1)c1ccccn1` (centres undefined), the INHIBITION was -25.9%.

As for `c1cncc(-c2noc(CN3CCc4cncnc4C3)n2)c1`, the INHIBITION is reported as 22.683%.

For `CSc1ccccc1CN1C[C@@H]2CC[C@H]1CN(Cc1[nH]cnc1C)C2`, the INHIBITION came out at 60.3%. With `Cc1cc(C(C)NCCN2CCC(N(C)C)CC2)c(C)s1` (centres undefined), the INHIBITION was 46.6%. Take `Cc1cc(C)n(CC2CN(Cc3nnc(C)o3)CCO2)n1` (centres undefined): the INHIBITION stood at 5.1%. The value for `O=C1COc2cc(S(=O)(=O)NCCC3=CCCCC3)c(Cl)cc2N1` was 48.4%. The same measure for `COC(=O)c1c(Cl)c(C2CC2)nc2onc(C)c12`: 47.2%; for `CN(C)CCN1CCOCC2(C1)CN(Cc1nccs1)CCO2` (centres undefined): 14.1%.

Take `Cc1[nH]c2cc(C3CCCCN3C(=O)C3CC3)nn2c(=O)c1C` (centres undefined): the INHIBITION is reported as -3.02%. As to `Cn1ccnc1SCCNc1nccc(C(F)(F)F)n1`, the INHIBITION is on record as -1.16%.

On to `Cc1cnc(-c2nc(C3CCN(Cc4ccccc4C)CC3)no2)cn1`, for which the INHIBITION turned out to be 19.36%.

For `CCOCC(O)CN1CCN(C(=O)c2cc(F)cc(F)c2)CC1` (centres undefined), the INHIBITION is 3.73%. Consider `Cc1noc(C)c1-c1nc(C2CCCN(C(=O)CN)C2)ccc1CO` (centres undefined), for which the INHIBITION is recorded as 37.1%.
